Reference: PMC4336329 (PLoS ONE, 2015)
About 14,000 (4.5%) of roughly 310,000 compounds showed an effect of 50% or more. Effects have a minus sign here. The entries come from a sample that favours strong results as a whole.

biological target: human ether-à-go-go-related gene (hERG) potassium channel (human, UniProt Q12809); test: primary screen, population patch clamp on CHO cells stably expressing hERG; higher = less effect of the substance
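Note: peak tail current of the secondary pulse compared with the same well before compound.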

human ether-à-go-go-related gene (hERG) potassium channel, sequence (Q12809 whole entry, looked up): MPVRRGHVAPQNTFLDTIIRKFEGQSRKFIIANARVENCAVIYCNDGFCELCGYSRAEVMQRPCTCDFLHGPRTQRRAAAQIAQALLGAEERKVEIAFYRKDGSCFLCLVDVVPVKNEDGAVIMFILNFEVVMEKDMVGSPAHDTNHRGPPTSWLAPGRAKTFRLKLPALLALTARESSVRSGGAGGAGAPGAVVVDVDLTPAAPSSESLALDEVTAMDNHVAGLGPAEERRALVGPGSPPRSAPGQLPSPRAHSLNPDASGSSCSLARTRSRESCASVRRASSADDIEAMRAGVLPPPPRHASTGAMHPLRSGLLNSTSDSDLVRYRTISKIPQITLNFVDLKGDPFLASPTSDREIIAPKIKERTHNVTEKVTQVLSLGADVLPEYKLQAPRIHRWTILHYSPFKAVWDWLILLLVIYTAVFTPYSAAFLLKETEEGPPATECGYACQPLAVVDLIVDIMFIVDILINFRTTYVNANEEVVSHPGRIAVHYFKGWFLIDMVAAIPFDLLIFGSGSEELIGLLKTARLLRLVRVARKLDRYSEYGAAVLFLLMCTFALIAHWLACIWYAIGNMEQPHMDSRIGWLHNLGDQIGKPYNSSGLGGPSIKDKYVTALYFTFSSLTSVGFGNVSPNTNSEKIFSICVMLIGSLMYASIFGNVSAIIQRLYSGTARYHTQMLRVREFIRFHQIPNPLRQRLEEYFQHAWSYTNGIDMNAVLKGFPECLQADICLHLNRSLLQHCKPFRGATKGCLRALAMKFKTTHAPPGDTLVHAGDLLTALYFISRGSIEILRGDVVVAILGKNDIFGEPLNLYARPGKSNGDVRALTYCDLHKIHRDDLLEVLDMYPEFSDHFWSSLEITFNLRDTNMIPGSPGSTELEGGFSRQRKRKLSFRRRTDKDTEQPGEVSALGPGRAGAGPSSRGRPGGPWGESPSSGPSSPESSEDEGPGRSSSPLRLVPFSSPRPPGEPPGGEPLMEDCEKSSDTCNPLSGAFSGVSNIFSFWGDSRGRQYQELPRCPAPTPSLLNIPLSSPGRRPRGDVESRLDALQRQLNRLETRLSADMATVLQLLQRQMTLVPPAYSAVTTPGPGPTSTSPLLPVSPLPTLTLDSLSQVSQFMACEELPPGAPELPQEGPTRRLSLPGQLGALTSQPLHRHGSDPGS

SMILES | hERG current change (%, negative = inhibition) at 10uM [%]
CCN1CCN(C(=O)Cn2ncc3c2-c2ccccc2OC3)CC1 | -10.1
CCCCN(C)CCNC(=O)c1cc(-c2cccnc2)nc2ccc(S(=O)(=O)N3CCC(C)CC3)cc12 | -35.5
COc1ccc(CC(=O)Nc2cc(S(=O)(=O)N3CCCCC3)ccc2N2CCN(C)CC2)cc1 | -54
C=CCNC(=O)C12CC3(C)CC(C)(CC(C)(C3)C1)C2 | -11.8
COCC1CCCN(Cc2cn(-c3ccccc3)nc2-c2ccc3c(c2)OCO3)C1 (centres unmarked) | -65.7
CC(=O)NCCn1c(SCC(=O)NCc2ccco2)nc2ccccc2c1=O | -23.9
CSc1ccc(CN2CCN(CCC(C)C)C(CCO)C2)cc1 (centres unmarked) | -63.3
CC(C)(C)OC(=O)NCc1n[nH]c(=S)n1C1CC1 | 14.5
N/C(Cc1ccc([N+](=O)[O-])cc1)=N\OC(=O)CC1CCCCC1 | -68.5
COc1ccccc1-n1c(=O)c2c3c(sc2n2c(=S)[nH]nc12)CCC3 | 21.1
COc1ccc(-n2c(SCC(=O)NCCCN3CCCC3=O)nnc2C(C)N2CCCCC2)cc1 (centres unmarked) | 43.4
CC(=O)NC(Cc1cc(C)ccc1C)C(=O)N1CCN(C(=O)c2ccc(Br)cc2)CC1 (centres unmarked) | -71.8
O=C(COC(=O)CCCc1c[nH]c2ccccc12)Nc1ccc2c(c1)OCO2 | 15.1
COc1ccccc1N1CCN(C(=O)COc2cc(C)cc(C)c2)CC1 | 10.8
CC(NC(=O)c1cccc(S(=O)(=O)N2CCN(Cc3ccccc3)CC2)c1)c1ccc(Br)cc1 (centres unmarked) | -17.6
COc1cccc(-c2nc(NCC3CCCO3)c3ccccc3n2)c1O (centres unmarked) | -21.2
COc1ccc(NC(C)=O)cc1S(=O)(=O)N1CCN(C(=O)c2ccccc2F)CC1 | -7.16
CC(C)c1nc(-c2ccc([N+](=O)[O-])cc2)cs1 | 1.87
COC(=O)c1cc(=O)nc2scc(C)n12 | -23.1
COc1cc(O)sc1C=Nc1ccc(Cl)cc1 | 4.72
COC(=O)Cc1ccc(NC(=O)c2ccc3c(c2)C(=O)N(Cc2cccnc2)C3=O)cc1 | 5.83
COc1ccc(S(=O)(=O)NCC(=O)N(CC(=O)NCc2ccccc2)Cc2ccco2)cc1 | -17
Cc1cc(C)n(C(=O)Cn2nc(C)c(Br)c2C)n1 | 14
